# Activity calls are given as the source filed them. Unless noted, the rule behind the calls is not given here.
# Key:
# [1] = compounds binding Alexa647 anti-His antibody – biochemical, small-molecule microarray, 635 nm fluorescence, artefact control for SMM control protein annotation, primary screen (AID 1128); details: higher = more signal;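 note: score merges feature fluorescence with signal-to-noise for each printed compound spot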
# [2] = test system: Human papillomavirus type 1a E7 protein (residues 1-88); assay: HPV1a E7 small-molecule binders, primary screen, biochemical, small-molecule microarray, residues 1-88, 635 nm (AID 1129); details: small-molecule microarray binding, fluorescence 635 nm; higher = more signal
# [3] = target: Focal adhesion kinase 1 (Homo sapiens) (UniProt Q05397); assay: PTK2 protein binding on printed compound slides – biochemical, small-molecule microarray, 635/667 nm fluorescence, BSA, DTT, primary screen (AID 1130); details: 635 nm fluorescence, higher = more signal;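 note: composite of spot emission at 667 nm and signal to noise over triplicate slides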
# Chain of Focal adhesion kinase 1 (Homo sapiens) (Q05397 whole entry, looked up): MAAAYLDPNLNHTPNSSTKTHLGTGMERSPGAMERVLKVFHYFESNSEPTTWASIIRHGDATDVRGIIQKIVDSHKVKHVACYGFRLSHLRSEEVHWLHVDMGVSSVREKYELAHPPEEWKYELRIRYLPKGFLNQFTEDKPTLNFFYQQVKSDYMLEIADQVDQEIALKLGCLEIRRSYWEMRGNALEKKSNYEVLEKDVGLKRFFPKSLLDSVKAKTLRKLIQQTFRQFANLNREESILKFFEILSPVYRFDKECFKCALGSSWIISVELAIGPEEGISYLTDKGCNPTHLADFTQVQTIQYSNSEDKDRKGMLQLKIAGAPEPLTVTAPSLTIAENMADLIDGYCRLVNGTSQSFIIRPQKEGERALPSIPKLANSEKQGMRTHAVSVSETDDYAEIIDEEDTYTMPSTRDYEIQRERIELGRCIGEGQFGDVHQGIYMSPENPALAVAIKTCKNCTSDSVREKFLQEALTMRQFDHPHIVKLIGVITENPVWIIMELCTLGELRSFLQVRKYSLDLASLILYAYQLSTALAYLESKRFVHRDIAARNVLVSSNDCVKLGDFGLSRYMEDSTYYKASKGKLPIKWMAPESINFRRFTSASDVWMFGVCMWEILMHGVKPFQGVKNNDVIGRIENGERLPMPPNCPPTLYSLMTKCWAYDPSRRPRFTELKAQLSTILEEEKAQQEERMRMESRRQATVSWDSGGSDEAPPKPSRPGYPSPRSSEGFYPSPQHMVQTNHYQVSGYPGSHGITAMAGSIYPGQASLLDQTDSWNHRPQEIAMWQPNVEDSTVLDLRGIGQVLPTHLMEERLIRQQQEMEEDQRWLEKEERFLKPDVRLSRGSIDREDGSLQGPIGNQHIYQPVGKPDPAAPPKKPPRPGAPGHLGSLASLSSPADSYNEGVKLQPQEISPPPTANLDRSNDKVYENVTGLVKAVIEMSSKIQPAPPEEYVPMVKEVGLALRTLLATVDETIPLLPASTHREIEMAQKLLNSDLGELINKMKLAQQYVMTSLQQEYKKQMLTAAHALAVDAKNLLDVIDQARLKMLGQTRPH
# [4] = test system: Fibrinogen (Alexa647-labelled); assay: Alexa647-fibrinogen binding to printed small molecules – biochemical, small-molecule microarray, 635/667 nm fluorescence, artefact control for SMM control-protein annotation, profiling panel (AID 1131); details: fibrinogen-A647 binding fluorescence, higher = more signal;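 note: z-score merges 667 nm fluorescence with per-spot signal-to-noise over triplicate slides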
# [5] = target: Follistatin (Homo sapiens) (UniProt P19883); assay: FST protein binding to printed compounds – biochemical, small-molecule microarray, 635/667 nm fluorescence, primary screen (AID 1132); details: 635 nm fluorescence, higher = more signal
# Chain of Follistatin (Homo sapiens) (P19883 whole entry, looked up): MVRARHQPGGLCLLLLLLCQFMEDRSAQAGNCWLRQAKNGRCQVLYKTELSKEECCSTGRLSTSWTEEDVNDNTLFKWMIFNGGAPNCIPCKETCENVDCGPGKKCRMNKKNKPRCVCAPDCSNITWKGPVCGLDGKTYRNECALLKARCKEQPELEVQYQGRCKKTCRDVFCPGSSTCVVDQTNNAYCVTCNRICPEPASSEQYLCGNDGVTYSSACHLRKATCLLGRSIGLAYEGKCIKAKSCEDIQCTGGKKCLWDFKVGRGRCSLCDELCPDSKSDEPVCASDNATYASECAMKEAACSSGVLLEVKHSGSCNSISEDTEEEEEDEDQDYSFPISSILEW
# [6] = target: Fibroblast growth factor 2 (Homo sapiens) (UniProt P09038); assay: basic fibroblast growth factor binding to printed compounds – biochemical, small-molecule microarray, 635/667 nm fluorescence, primary screen (AID 1133); details: FGF2, fluorescence 635/667, higher = more signal
# Chain of Fibroblast growth factor 2 (Homo sapiens) (P09038 whole entry, looked up): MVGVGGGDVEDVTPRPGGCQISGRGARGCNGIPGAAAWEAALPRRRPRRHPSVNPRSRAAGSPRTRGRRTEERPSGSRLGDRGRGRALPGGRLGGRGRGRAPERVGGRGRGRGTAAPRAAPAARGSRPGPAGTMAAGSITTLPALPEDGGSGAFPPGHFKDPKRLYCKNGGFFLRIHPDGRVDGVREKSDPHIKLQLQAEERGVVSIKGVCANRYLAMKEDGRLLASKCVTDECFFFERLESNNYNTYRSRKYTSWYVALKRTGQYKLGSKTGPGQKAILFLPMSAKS
# [7] = JC-1 mitochondrial potential readout, lung cancer cells – cell-based, A549, JC-1 fluorescence, basal, 24 h, 100 nL, profiling panel (AID 1138); details: higher = more signal;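 note: A549 lung adenocarcinoma cells under basal conditions with no added stimulus; test concentration not given here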
# [8] = test system: Lefty1; assay: Lefty1 protein binding to printed compounds – biochemical, small-molecule microarray, 635/667 nm fluorescence, primary screen (AID 1139); details: fluorescence 635/667, higher = more signal
# [9] = test system: wheat germ agglutinin (Triticum aestivum), Alexa647-labelled; assay: Alexa647-WGA lectin binding to printed small molecules – biochemical, small-molecule microarray, 635/667 nm fluorescence, artefact control for SMM control-protein annotation, profiling panel (AID 1140); details: WGA-A647 binding, 635 nm fluorescence, higher = more signal;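 note: score merges 667 nm feature emission with signal to noise over triplicate slides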
# [10] = target: Luciferin 4-monooxygenase (Photinus pyralis) (UniProt P08659); assay: inhibition of purified Photinus pyralis luciferase – biochemical, luminescence, purified enzyme, 2006 set, primary screen (AID 1141); details: purified firefly luciferase, SteadyGlo luminescence, 30 min; higher = more signal, called active from +8 up or from −8 down;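 note: cell-free assay with purified firefly luciferase at 100 ng per well in PBS; test concentration not given here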
# Chain of Luciferin 4-monooxygenase (Photinus pyralis) (P08659 whole entry, looked up): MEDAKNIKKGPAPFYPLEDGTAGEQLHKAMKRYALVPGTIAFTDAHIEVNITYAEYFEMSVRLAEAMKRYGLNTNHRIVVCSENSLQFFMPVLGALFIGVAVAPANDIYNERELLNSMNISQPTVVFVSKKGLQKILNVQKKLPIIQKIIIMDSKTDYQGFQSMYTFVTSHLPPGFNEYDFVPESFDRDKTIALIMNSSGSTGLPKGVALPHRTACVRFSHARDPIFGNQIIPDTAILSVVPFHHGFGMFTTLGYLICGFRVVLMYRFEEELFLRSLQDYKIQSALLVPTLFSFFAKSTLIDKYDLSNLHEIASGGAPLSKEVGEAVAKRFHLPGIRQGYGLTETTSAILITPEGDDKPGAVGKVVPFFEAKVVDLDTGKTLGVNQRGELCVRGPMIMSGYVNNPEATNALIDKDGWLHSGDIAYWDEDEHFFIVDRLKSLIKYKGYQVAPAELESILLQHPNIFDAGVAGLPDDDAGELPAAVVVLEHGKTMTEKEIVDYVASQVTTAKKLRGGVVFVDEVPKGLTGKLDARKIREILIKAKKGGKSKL
# [11] = test system: Wnt5a (protein binding on small-molecule microarray); assay: small molecules binding Wnt5a protein – biophysical, small-molecule microarray, 635/667 nm fluorescence, primary screen (AID 1142); details: 635 nm fluorescence, higher = more signal;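 note: fluorescence read at 667 nm with signal to noise per printed feature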
# [12] = ATP-based viability of Huh7 replicon cells – cell-based, CellTiter-Glo luminescence, basal, 48 h, cytotoxicity control for HCV replication inhibitor project, primary screen (AID 1143); details: higher = more signal, called active from +8 up or from −8 down;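 note: Huh7 hepatoma cells carrying a hepatitis C replication reporter with no stimulus; test concentration not given here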
# [13] = Pseudomonas biofilm growth suppression – PAO1 strain, BacTiter-Glo luminescence, LB-PBS, primary screen (AID 1144); details: P. aeruginosa PAO1 biofilm, 12 h, higher = more signal
# [14] = basal CRE-LacZ reporter activity in PC12 – cell-based, unstimulated, primary screen (AID 1145); details: no forskolin, luminescence, 4.5 h, higher = more signal, called active from +8 up or from −8 down
# [15] = forskolin-driven CRE-LacZ activity in PC12 – cell-based, CRE-LacZ reporter, forskolin-stimulated, primary screen (AID 1146); details: luminescence, 4.5 h, higher = more signal, called active from +8 up or from −8 down;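 note: PC12 cells with 6xCRE LacZ reporter stimulated by forskolin 10 µM; beta-galactosidase reporter signal reflecting CREB driven transcription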
# [16] = target: Streptavidin (Streptomyces avidinii) (UniProt P22629); assay: compounds binding control protein streptavidin – biophysical, small-molecule microarray, 635/667 nm fluorescence, artefact control for SMM compound annotation, primary screen (AID 1147); details: higher = more signal;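 note: signal reflects streptavidin binding to arrayed compounds as a control protein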
# Chain of Streptavidin (Streptomyces avidinii) (P22629 whole entry, looked up): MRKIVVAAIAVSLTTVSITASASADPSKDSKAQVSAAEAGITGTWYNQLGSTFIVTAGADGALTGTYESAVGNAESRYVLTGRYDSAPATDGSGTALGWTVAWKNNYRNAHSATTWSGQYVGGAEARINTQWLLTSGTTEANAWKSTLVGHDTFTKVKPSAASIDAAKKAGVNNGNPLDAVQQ
# [17] = probe aInhba binding on compound microarray – biochemical, small-molecule microarray, 635/667 nm fluorescence, primary screen (AID 1148); details: higher = more signal;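 note: score merges 667nm spot fluorescence with signal-to-noise for antibody binding to printed compounds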
# [18] = target: Torsin-1A (Homo sapiens) (UniProt O14656); assay: TOR1A wild-type binding on microarray – cell lysate, small-molecule microarray, lysate, 635/667 nm, primary screen (AID 1149); details: COS7 hTOR1A-WT lysate, 635 nm fluorescence, higher = more signal
# Chain of Torsin-1A (Homo sapiens) (O14656 whole entry, looked up): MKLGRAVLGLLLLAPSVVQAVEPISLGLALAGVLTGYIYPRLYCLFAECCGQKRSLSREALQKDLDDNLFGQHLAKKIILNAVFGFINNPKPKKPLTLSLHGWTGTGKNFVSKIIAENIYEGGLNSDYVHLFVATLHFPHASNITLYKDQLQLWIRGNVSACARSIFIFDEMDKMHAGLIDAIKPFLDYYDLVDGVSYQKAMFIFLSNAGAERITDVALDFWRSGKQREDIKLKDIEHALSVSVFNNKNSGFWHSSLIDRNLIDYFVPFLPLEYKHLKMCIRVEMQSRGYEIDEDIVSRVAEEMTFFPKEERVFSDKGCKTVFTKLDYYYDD
# [19] = target: Torsin-1A (Homo sapiens) (UniProt O14656); assay: torsin A mutant lysate binding on microarrays – cell lysate, small-molecule microarray, COS7 lysate, 635/667 nm fluorescence, primary screen (AID 1150); details: COS7 hTOR1A mutant lysate, 635 nm fluorescence, higher = more signal;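 note: score pools 667 nm emission and signal to noise measuring lysate protein binding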
# [20] = test system: Sonic hedgehog protein (Shh); assay: Sonic hedgehog microarray binding compounds – biochemical, small-molecule microarray, 635/667 nm fluorescence, primary screen (AID 1151); details: 635 nm fluorescence, higher = more signal;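 note: Shh protein binding to compounds spotted on small-molecule microarray slides; score combines spot fluorescence intensity with signal-to-noise across triplicate slides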
Compound,composite z-score [1],composite z-score [2],composite z-score [3],composite z-score [4],composite z-score [5],composite z-score [6],z-score [7],composite z-score [8],composite z-score [9],z-score [10],composite z-score [11],z-score [12],z-score [13],z-score [14],z-score [15],composite z-score [16],composite z-score [17],composite z-score [18],composite z-score [19],composite z-score [20]
CS(=O)(=O)CCOC(=O)C1=CC(CCCO)=CC(c2cccs2)N(Cc2cc3c(cc2Br)OCO3)C=C1C(=O)OCCS(C)(=O)=O (stereo not given),1.16,1.21,1.11,1.01,1.28,0.564,1.26,1.22,1.05,-1.16 (inactive),0.567,-1.26 (inactive),0.00546 (inactive),-0.583 (inactive),0.72 (inactive),2.16,0.086,1.3,1.16,0.759
C[C@]1(C(=O)NCc2ccccc2)c2ccccc2C(=O)N(Cc2cc(F)cc(C(F)(F)F)c2)[C@H]1c1ccc(CO)cc1,0.84,-0.184,-0.349,-0.582,-1.13,-0.278,0.916,-1.14,-0.566,0.585 (inactive),-0.0261,-1.8 (inactive),-0.255 (inactive),0.0909 (inactive),-0.323 (inactive),-0.859,0.13,-0.956,-1.47,-0.436
CCCCC(O)C1C=CC2C(=O)N(C3CCCCC3)C(=O)C2N1Nc1ccc(OC)cc1 (stereo not given),0.17,1.2,0.601,0.733,1.19,-0.0692,0.191,0.496,1.14,1.06 (inactive),0.177,-0.527 (inactive),-1.47 (inactive),0.276 (inactive),0.765 (inactive),1.54,0.0785,0.0983,-0.001,0.342
CC(=O)NCCCC[C@@H]1NC(=O)[C@@H]2C[C@H](C(=O)NCCCCCCNC(=O)CS)[C@H](c3ccc(O)cc3)N2C1=O,3.39,0.964,0.208,0.224,0.304,0.104,-0.177,0.236,0.418,-0.557 (inactive),-0.126,0.448 (inactive),-0.388 (inactive),-0.268 (inactive),-0.277 (inactive),0.453,-0.0944,0.957,0.936,0.377
COc1cc(CO)ccc1OC(C)=O,0.529,0.741,0.315,0.555,1.07,0.502,1.54,0.636,0.243,-0.743 (inactive),0.226,-2.07 (inactive),-0.433 (inactive),0.0918 (inactive),-0.874 (inactive),0.683,-0.308,0.867,0.388,1.05
CC(C)(C)N1CC=CC23O[C@@H]4C=CCOC(=O)[C@@H]4[C@H]2C(=O)N(CCCCCO)[C@@H]3C1=O (stereo not given in full),3.57,-1.45,-0.758,-2.1,-0.889,-0.326,-0.879,-1.17,-1.31,0.107 (inactive),-0.248,0.228 (inactive),0.123 (inactive),-0.631 (inactive),0.687 (inactive),-1.41,-0.421,-0.803,-1.05,-0.15
O=C1C[C@@](C(=O)NC2CC2)(c2ccc([N+](=O)[O-])cc2)[C@@H](c2ccc(CO)cc2)N1CC12CC3CC(CC(C3)C1)C2,0.294,0.831,0.473,0.934,1.21,0.0882,0.0799,0.427,0.553,1.12 (inactive),0.382,-4.42 (inactive),-0.752 (inactive),-0.529 (inactive),-1.12 (inactive),0.465,-0.0736,0.477,-0.176,0.777
C=CCC(OC(C)=O)[C@@H]1[C@@H](N(Cc2ccc(-c3ccccc3)cc2)C(=O)Cc2ccc(OC)cc2)c2cc(OCCCO)ccc2N1C(=O)c1ccc2ccccc2n1 (stereo not given in full),0.009,0.0656,0.0569,0.534,0.45,0.635,1.34,0.221,0.22,-0.592 (inactive),-0.167,-1.53 (inactive),0.321 (inactive),0.409 (inactive),0.677 (inactive),0.437,-0.0471,-0.0598,0.0615,-0.111
C=C[C@@H](COC(C)=O)N(Cc1ccccc1[N+](=O)[O-])S(=O)(=O)c1ccc(Br)cc1,2.18,1.11,0.547,0.619,1.42,1.51,0.505,0.929,0.567,0.335 (inactive),0.521,-4.76 (inactive),-1.65 (inactive),-0.0108 (inactive),-1.41 (inactive),1.16,-0.104,0.55,1.58,1.97
CCOC(=O)C[C@H]1[C@H](OC(=O)c2ccc(-c3ccccc3)cc2)[C@@H](NC(=O)c2ccc(-c3ccccc3)cc2)c2cc(OCCCO)ccc2N1C(=O)Cc1ccc(OC)cc1,0.296,0.226,0.315,0.656,0.13,-0.167,0.322,-0.245,-0.0591,0.735 (inactive),0.0386,-0.477 (inactive),-0.402 (inactive),-0.448 (inactive),-0.494 (inactive),0.745,0.0301,-0.205,0.119,-0.195
COCCOC(=O)N1C(=O)[C@@]2(c3cc(C#CCNC(N)=O)ccc31)[C@H](c1ccc(O)cc1)N1[C@H](c3ccccc3)[C@H](c3ccccc3)OC(=O)[C@H]1[C@@H]2C(=O)Nc1nc2ccccc2s1,0.0698,0.967,0.387,0.558,1.33,1.2,-1.91,0.851,0.785,-2.38 (inactive),0.327,-2.61 (inactive),-2.43 (inactive),-0.463 (inactive),-1.5 (inactive),0.454,-0.102,0.518,0.587,1.34
C=CCNC(=O)[C@@H]1[C@H]2C(=O)O[C@H](c3ccccc3)[C@H](c3ccccc3)N2[C@H](c2ccc(OCCO)cc2)[C@@]12C(=O)Nc1ccccc12,0.797,1.22,0.102,0.934,1.1,0.516,0.253,1.03,0.496,-8.15 (active),0.358,-4.32 (inactive),-2.23 (inactive),-0.905 (inactive),-1.87 (inactive),0.226,-0.102,0.355,0.209,1.61
CC(C)NC(=O)[C@@]1(Cc2ccccc2I)c2ccccc2C(=O)N(Cc2ccccc2)[C@H]1c1ccc(CO)cc1,3.2,1.19,1.05,0.387,1.29,1.07,0.188,1.19,0.131,0.277 (inactive),0.107,-2.05 (inactive),-0.549 (inactive),-0.231 (inactive),0.0359 (inactive),0.0632,0.817,0.484,-0.181,1.39
Cc1ccc(S[C@]2(C(=O)NCCN3CCOCC3)CC(=O)N(Cc3cc(C(F)(F)F)cc(C(F)(F)F)c3)[C@@H]2c2ccc(CO)cc2I)cc1,-1.02,-0.27,0.414,-0.46,0.016,-1.13,0.164,-0.304,0.0101,1.31 (inactive),-0.314,-2.42 (inactive),-0.956 (inactive),0.389 (inactive),-0.0376 (inactive),-0.71,-0.183,-2,0.561,-0.4
CC1CC/C=C\[C@H]2OC34C=CCN(Cc5ccccc5)C(=O)[C@H]3N(CCCCCO)C(=O)[C@@H]4C2C(=O)O1 (stereo not given in full),0.15,-0.825,1.19,-0.985,-0.599,-0.754,1.37,-0.812,-0.494,-0.763 (inactive),0.008,0.398 (inactive),1.96 (inactive),1 (inactive),0.424 (inactive),-0.966,-0.242,-1.17,-1.4,-0.829
COc1cc2c(cc1O)C(C)N(Cc1cccc(OC(F)(F)F)c1)CC2 (stereo not given),1.72,1.13,-0.135,0.966,0.659,-0.258,-0.681,0.108,0.984,1.35 (inactive),0.475,-0.842 (inactive),-0.334 (inactive),0.506 (inactive),1.66 (inactive),0.395,0.0528,1.7,1.91,0.204
C=CC(=C)C1=CCO[C@@H]1[C@H]1CCCN1S(=O)(=O)c1ccccc1[N+](=O)[O-],0.2,0.25,-0.318,0.802,0.976,0.174,-0.295,0.767,0.241,0.0352 (inactive),0.224,-0.169 (inactive),-0.484 (inactive),0.124 (inactive),0.619 (inactive),0.909,-0.0221,0.343,0.136,1.84
NC(=O)NCC#Cc1ccc2c(c1)[C@]1(C(=O)N2)[C@H](C(=O)NC[C@H](O)c2ccccc2)[C@H]2C(=O)O[C@H](c3ccccc3)[C@H](c3ccccc3)N2[C@@H]1c1ccc(O)cc1,0.489,1.17,0.58,0.673,1.17,1.21,-2.34,0.595,1.09,-0.0138 (inactive),0.545,0.525 (inactive),-0.846 (inactive),-0.465 (inactive),-0.467 (inactive),1.34,0.529,0.325,0.816,1.02
